Screening results (PubChem)
TDP1 block = inhibitors of human tyrosyl-DNA phosphodiesterase TDP1. Q9NUW8. recombinant TDP1, AlphaScreen DNA substrate cleavage. Potency, µM (highest dose often 130 µM), usual class: inhibitors. 350,000 tested, 0.28% active. AID 485290; also: nearly all actives have a fitted effect of over 40% in size
Target sequence (Q9NUW8 whole entry, looked up): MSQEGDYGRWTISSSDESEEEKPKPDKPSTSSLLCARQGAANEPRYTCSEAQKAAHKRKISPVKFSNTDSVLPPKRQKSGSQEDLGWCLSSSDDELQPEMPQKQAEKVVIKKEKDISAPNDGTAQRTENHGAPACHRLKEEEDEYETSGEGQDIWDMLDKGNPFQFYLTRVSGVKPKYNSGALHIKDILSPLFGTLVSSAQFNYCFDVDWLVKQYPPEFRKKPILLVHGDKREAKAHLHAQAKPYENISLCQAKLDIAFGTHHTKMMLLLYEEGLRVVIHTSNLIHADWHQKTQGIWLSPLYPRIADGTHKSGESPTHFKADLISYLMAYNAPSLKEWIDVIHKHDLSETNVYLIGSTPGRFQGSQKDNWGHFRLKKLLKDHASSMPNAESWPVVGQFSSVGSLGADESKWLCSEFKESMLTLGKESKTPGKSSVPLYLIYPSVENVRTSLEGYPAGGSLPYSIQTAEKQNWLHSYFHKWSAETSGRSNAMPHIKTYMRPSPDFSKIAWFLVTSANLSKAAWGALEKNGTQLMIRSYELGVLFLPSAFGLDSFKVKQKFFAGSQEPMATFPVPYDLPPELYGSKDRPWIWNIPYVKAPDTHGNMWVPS
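Here, a 5' biotin and 3' phosphotyrosine-FITC DNA oligonucleotide reports Tdp1 activity: intact substrate bridges AlphaScreen beads, while cleavage leaves a 3' phosphate and drops signal. All incubations at room temperature.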
RORg inh = inhibitors of mouse ROR gamma transcriptional activity; AID 2551; Potency, µM (series often up to 53.6 µM), most hits filed as inhibitors; 310,000 tested, 5.4% active; Drosophila S2 Gal4-RORgamma UAS-luciferase reporter, 20 h; also: nearly all actives have a fitted effect of over 60% in size
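Luciferase reporter read in Schneider cells carrying Gal4-RORγ (mouse) and UAS-Photinus luciferase; cells given compound 1 h before 700 uM copper sulfate induction, then incubated 20 h at ambient temperature.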
TDP1 cell CPT = DT40-hTDP1 cell growth loss with CPT; chicken DT40 Tdp1-/-;hTDP1 cells + 20 nM CPT, ATP luminescence, 48 h; Potency, µM (series often up to 46.2 µM), actives largely listed as inhibitors; 420,000 tested, 12% active; AID 686979; also: nearly all actives have a fitted effect of over 55% in size
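Chicken DT40 Tdp1-/- cells complemented with human TDP1, 400 cells/well, exposed to compounds plus 20 nM camptothecin for at least 48 h at 37 C; viability read as ATP content by CellTiter-Glo luminescence.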
DT40 TDP1 no CPT = qHTS for Inhibitors of human tyrosyl-DNA phosphodiesterase 1 (TDP1): qHTS in cells in absence of CPT. Potency, µM (highest dose often 46.2 µM), actives largely listed as inhibitors. DT40 Tdp1-/- hTDP1 cells, no CPT, ATP luminescence, 48 h. 420,000 tested, 15% active; also: nearly all actives have a fitted effect of over 55% in size
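Camptothecin absent (DMSO only). Human TDP1-complemented DT40 knockout cells, 400 cells/well, 37 °C for minimum 48 hr; ATP measured via CellTiter-Glo, 30 min dark incubation, luminescence.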
VP16 counter = Gal4-VP16 reporter inhibition counter-screen; Drosophila S2 Gal4-VP16 UAS-luciferase, luminescence, 20 h; Potency, µM (highest dose often 53.6 µM), most hits filed as inhibitors; 310,000 tested, 3.5% active;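 also: Gal4-VP16 expression switched on by copper sulfate through the metallothionein promoter; nearly all actives have a fitted effect of over 50% in size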
Of the large screens only hits and unclear results are named; the others gave an inactive call. Hits are enriched below; roughly 19% of the tested compounds scored in any of these assays. Calls follow the shape of the dose curve; as a rule, active = well fitted curve in the direction sought with a large enough effect; inconclusive = small, poorly fitted or top-dose-only effect, or another doubt; inactive = no such curve, though single readings can be large; an effect the other way counts as inactive or inconclusive.

CCCCC(=O)N1CCc2cc(OC)c(OC)cc2C1COc1ccc(OC)cc1 (configuration not stated)	TDP1 cell CPT 16µM, DT40 TDP1 no CPT 21µM (no result: RORg inh, VP16 counter)
COCCN1C(=O)c2ccccc2C1c1nnnn1C(C)C (configuration not stated)	none (no result: TDP1 block, RORg inh, VP16 counter)
Cc1nc([N+](=O)[O-])cn1CC(=O)c1ccc2c(c1)OCCCO2	DT40 TDP1 no CPT inconclusive (no result: TDP1 block, RORg inh, VP16 counter)
COc1cccc(Nc2cc(C)c3ccccc3n2)c1	DT40 TDP1 no CPT inconclusive (no result: TDP1 block)
Cc1cccc(C(=O)NNC(=O)c2ccccc2O)c1	RORg inh 13µM, TDP1 cell CPT inconclusive, DT40 TDP1 no CPT 21µM, VP16 counter inconclusive (no result: TDP1 block)
CNC(=S)N/N=C/c1cc(C)ccc1C	RORg inh 2.2µM, TDP1 cell CPT inconclusive, DT40 TDP1 no CPT inconclusive, VP16 counter 5µM
O=C(NCc1nnc2n1CCN(Cc1ccc(C(F)(F)F)cc1)CC2)c1cccc(F)c1	DT40 TDP1 no CPT inconclusive (no result: TDP1 block, RORg inh, VP16 counter)
COc1cc(/C=C2\SC(=O)N(CCNC(=O)c3sc4cc(F)ccc4c3Cl)C2=O)cc(OC)c1OC	DT40 TDP1 no CPT inconclusive (no result: TDP1 block)
COc1ccc(N(C)S(=O)(=O)c2cccc(C(=O)NC3=NCCS3)c2)cc1	RORg inh 6.31µM, DT40 TDP1 no CPT inconclusive, VP16 counter inconclusive
Cc1ccc(-c2c[n+](CC(=O)Nc3c(C)cccc3C)c3n2CCC3)cc1	TDP1 cell CPT inconclusive, DT40 TDP1 no CPT inconclusive
COc1ccc(NC(=S)NC(NC(=O)c2ccccc2Cl)C(Cl)(Cl)Cl)c([N+](=O)[O-])c1 (configuration not stated)	RORg inh inconclusive, TDP1 cell CPT inconclusive, DT40 TDP1 no CPT inconclusive
CC(C)(C)C1CCc2c(sc(NC(=O)CCC(=O)O)c2C(=O)Nc2ccccc2C(F)(F)F)C1 (configuration not stated)	TDP1 cell CPT 16µM, DT40 TDP1 no CPT 21µM (no result: TDP1 block, RORg inh, VP16 counter)
Cc1cccc(-c2nnn3c2nc(NCCc2ccc(S(N)(=O)=O)cc2)c2ccccc23)c1	RORg inh inconclusive, TDP1 cell CPT 14.6µM, DT40 TDP1 no CPT 16.4µM, VP16 counter inconclusive
CC(=O)c1ccc(N(CC(=O)NC2CCCCC2)C(=O)c2csnn2)cc1	DT40 TDP1 no CPT inconclusive
Cc1cc(C)c(OCCN(C)C)c(Cl)c1	none
CC(C)(C)c1cc(=O)[nH]c(SCc2ccccc2Cl)n1	DT40 TDP1 no CPT inconclusive
O=c1cc(-c2ccccc2)nc(N2CCN(Cc3ccccc3)CC2)[nH]1	TDP1 cell CPT 18µM, DT40 TDP1 no CPT 21µM
COc1cccc(CNC(=O)Cn2c(=O)oc3cc(S(=O)(=O)N4CCC(C)CC4)ccc32)c1	TDP1 cell CPT 7.3µM, DT40 TDP1 no CPT 5.2µM (no result: RORg inh, VP16 counter)
CCOc1c(CNCCCSc2nc(C)cc(C)n2)cccc1OC	RORg inh inconclusive, TDP1 cell CPT 21µM, DT40 TDP1 no CPT inconclusive, VP16 counter inconclusive (no result: TDP1 block)
O=C1CCCC2=C1C1(O)C(=O)c3ccccc3C1(O)O2 (configuration not stated)	DT40 TDP1 no CPT inconclusive
CC(C)(C)OC(=O)N1CCC(c2c(C(=O)NCCN3CCc4ccccc4C3)cnn2-c2ccc(F)cc2F)CC1	TDP1 cell CPT 20.6µM, DT40 TDP1 no CPT 11.6µM (no result: RORg inh, VP16 counter)
CCCCCC(=O)NC(=S)Nc1ccc(NC(=O)c2ccco2)cc1	RORg inh 10µM, VP16 counter inconclusive
Cc1ccc(NC(=O)CC2SCCNC2=O)cc1[N+](=O)[O-] (configuration not stated)	none
Cc1ccc(SCC(=O)Nc2nnc(-c3ccco3)o2)cc1	DT40 TDP1 no CPT 29µM (no result: TDP1 block, RORg inh, VP16 counter)
COc1cc2c(cc1OC)C(COc1ccccc1OC)N(C(C)=O)CC2 (configuration not stated)	none (no result: TDP1 block)
Cc1cc(/C=C2\SC(=S)N(C)C2=O)c(C)n1-c1cccc(O)c1	TDP1 cell CPT 23.1µM, DT40 TDP1 no CPT inconclusive (no result: TDP1 block)
CN(Cc1cccc(Cl)c1Cl)C(=O)c1ccccc1SCC(=O)N1CCCC1	TDP1 cell CPT 12µM, DT40 TDP1 no CPT 13µM (no result: TDP1 block, RORg inh, VP16 counter)
COc1cccc(Oc2cn[nH]c2-c2ccc(O)cc2O)c1	RORg inh inconclusive, TDP1 cell CPT 9.2µM, DT40 TDP1 no CPT inconclusive, VP16 counter inconclusive
CCc1cc2ccc(C)c(C)c2nc1SCC(=O)Nc1cc(C)on1	none
CC(C)N1CCN(c2ccncc2S(=O)(=O)N2CCOCC2)CC1	none
CCN1CCN(CCNC(=O)c2ccc3c(c2)N(Cc2ccc(F)cc2)C(=O)c2ccccc2S3=O)CC1 (configuration not stated)	DT40 TDP1 no CPT inconclusive
CCc1ccc(CN(C)Cc2nc(Cc3cccc(C(F)(F)F)c3)no2)nc1	RORg inh 2.2µM, DT40 TDP1 no CPT inconclusive, VP16 counter inconclusive (no result: TDP1 block)
c1cnc2c(c1)ccc1cccnc12	RORg inh inconclusive, TDP1 cell CPT 3.7µM, DT40 TDP1 no CPT 3.7µM, VP16 counter inconclusive
CCc1ccccc1NC(=O)CSc1nnc(-c2nonc2NC(C)=O)n1C	DT40 TDP1 no CPT inconclusive (no result: RORg inh, VP16 counter)
Cc1ccc(S(=O)(=O)N2CCC(=O)N(C(COCc3ccc(Cl)cc3)Cc3ccccc3)CC2)cc1 (configuration not stated)	TDP1 cell CPT inconclusive, DT40 TDP1 no CPT 16.4µM
O=C(Nc1ccccn1)c1csc2c1CCCC2	VP16 counter inconclusive
S=C(NCCCc1cnc[nH]1)NCCCN(Cc1ccc(Cl)cc1)c1ccc(Br)cc1	TDP1 cell CPT 13µM (no result: TDP1 block, RORg inh, VP16 counter)
CC(C)Oc1ccc(CNC(=O)Cn2c(=O)oc3ccccc32)cc1	TDP1 cell CPT inconclusive, DT40 TDP1 no CPT 16µM
COc1ccc(Cl)cc1NC(=O)c1cc(-c2ccccc2O)n[nH]1	TDP1 cell CPT inconclusive, DT40 TDP1 no CPT 15µM, VP16 counter inconclusive
Cc1ccc2nc(C(Cl)(Cl)Cl)nc(N/N=C/c3ccc([N+](=O)[O-])cc3)c2c1	TDP1 cell CPT inconclusive, DT40 TDP1 no CPT 16.4µM (no result: TDP1 block, RORg inh, VP16 counter)
Cc1ccc(C2(c3noc(CN4C[C@@H](C)O[C@@H](C)C4)n3)CCCC2)cc1	TDP1 cell CPT inconclusive, DT40 TDP1 no CPT inconclusive (no result: TDP1 block)
S=C(NCCCc1cnc[nH]1)NCCCN(Cc1ccc(Cl)cc1)c1ccc(-c2ccccc2)cn1	TDP1 cell CPT inconclusive (no result: TDP1 block, RORg inh, VP16 counter)
Cc1ccc(S(=O)(=O)ON2C(=O)c3ccccc3C2=O)c(C)c1	RORg inh 20µM, TDP1 cell CPT 0.82µM, DT40 TDP1 no CPT 1µM, VP16 counter inconclusive
COc1ccc(Nc2cc(C)c3c(O)cccc3n2)cc1	TDP1 cell CPT 20.6µM, DT40 TDP1 no CPT 10.3µM (no result: TDP1 block)
CCOc1ccc(N(C)S(=O)(=O)c2cc(-c3cc(C)no3)ccc2C)cc1	TDP1 cell CPT inconclusive, DT40 TDP1 no CPT inconclusive
Cc1ccc(C2(c3noc(CN(C)Cc4cccnc4)n3)CCCC2)cc1	RORg inh inconclusive, TDP1 cell CPT inconclusive, DT40 TDP1 no CPT inconclusive, VP16 counter 12.6µM
